The target of assay [1] is PGR (gene 5241) (UniProt P06401). As to the kind of experiment: TOX21_PR_BLA_Followup_Agonist_ratio: Tox21 HEK293 Progesterone Receptor (PR) Agonism Beta-lactamase Follow-Up Assay, Ratio (AID 2283933). Put shortly:
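Ratio-based beta-lactamase reporter signal after 16 hr compound treatment of PR-UAS-bla HEK293T cells at 37C. Substrate loading lasted 2 hr at room temperature.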

Assay [2] can be described thus: TOX21_PR_BLA_Followup_Agonist_viability: Viability Assessment in the Tox21 HEK293 Progesterone Receptor (PR) Agonism Beta-lactamase Follow-Up Assay (AID 2283935).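 Also: signal loss means lower viability so actives are cytotoxic.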 The essentials: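 Viability is read as CellTiter-Glo luminescence, where loss of signal indicates cytotoxicity. The cells are PR-UAS-bla HEK293T given compounds for 16 hr at 37C and 5% CO2, in the same wells used for the bla readout.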

Assay [3] is described as follows: TOX21_PR_BLA_Followup_Antagonist_viability: Viability Assessment in the Tox21 HEK293 Progesterone Receptor (PR) Antagonism Beta-lactamase Follow-Up Assay (AID 2283936).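 Also: cells exposed to compound with R5020 agonist for 16 h; hits lower the luminescence signal meaning cytotoxicity.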 Put shortly:
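PR-UAS-bla HEK293T cells in medium with 2% charcoal-stripped FBS were treated with compounds plus R5020 for 16 hr at 37C. After the beta-lactamase read, CellTiter-Glo was added to the same wells and luminescence read after 30 min at room temperature.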

Assay [4] concerns the target PGR (gene 5241) (UniProt P06401). In words: TOX21_PR_LUC_Followup_Agonist: Tox21 HEK293 Progesterone Receptor (PR) Agonism Luciferase Follow-Up Assay (AID 2283937; active = hit-call score of the fitted dose curve at least 0.9, where 1 is the maximum; inactive = score below 0.9). Put shortly:
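In HEK293 cells stably expressing PR-A with a luciferase reporter, compounds were incubated 16 h at 37C, and induced luminescence was quantified with ONE-Glo, multiplexed with cell viability.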

Assay [5] shares this target. As to the kind of experiment: TOX21_PR_LUC_Followup_Antagonist: Tox21 HEK293 Progesterone Receptor (PR) Antagonism Luciferase Follow-Up Assay (AID 2283938).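 Also: curve fitted upward as signal gain over DMSO baseline despite antagonist label.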 The essentials: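 Luciferase reporter in HEK293-PR-A-luc cells: 16 h compound treatment at 37C, ONE-Glo luminescence detection, DMSO as negative control and baseline.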
A short description of assay [6]: TOX21_PR_LUC_Followup_Antagonist_viability: Viability Assessment in the Tox21 HEK293 Progesterone Receptor (PR) Antagonism Luciferase Follow-Up Assay (AID 2283940). The essentials: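 Loss of CellTiter-Glo ATP signal indicates cytotoxicity in HEK293-PR-A-luc cells grown in 10% charcoal-stripped FBS medium, seeded 3,000 per well and incubated 16 h with compound at 37C.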

Assay [7] has as its target Thyroid hormone receptor alpha (Rattus norvegicus) + Thyroid hormone receptor beta (Rattus norvegicus) (UniProt P18113+P63059). As to the kind of experiment: TOX21_TR_LUC_GH3_Antagonist_Followup: Tox21 GH3 Thyroid Hormone Receptor Antagonism Luciferase Follow-Up Assay (AID 2283942). Put shortly:
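Luminescence read-out (ONE-Glo, 30 min at room temperature) in GH3 reporter cells challenged with 1.0 nM T3 final. Compounds ran at 92 uM to 5nM over 15 concentrations for 24 h; DMSO served as negative control and baseline.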

For the next assay, the target named is THRA (gene 7067) (UniProt P10827). In words: TOX21_TRA_COA_Antagonist_Followup_ratio: Tox21 Thyroid Hormone Receptor alpha Antagonism through Coactivator Recruitment Follow-Up Assay, Ratio (AID 2283953). The essentials: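 We measured antagonism of T3-type coactivator recruitment using a TR-FRET ratio (emission 520 and 495 nm) between a Tb-labelled anti-GST antibody on TRα LBD (2.5 nM) and SRC-2 peptide (200 nM). Activity was scaled between DMSO and T3 wells.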

In assay [8] the target is THRB (gene 7068) (UniProt P10828). As to the kind of experiment: TOX21_TRB_BLA_Antagonist_Followup_ratio: Tox21 Thyroid Hormone Receptor beta Antagonism Beta-lactamase (BLA) Follow-Up Assay, Ratio (AID 2283958). The essentials:
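Using charcoal-stripped 2% FBS medium, human TRβ-LBD/GAL4 reporter HEK293T cells received test compounds for 18 h. The endpoint is the cleaved-to-uncleaved substrate ratio (460/530 nm).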

Assay [9] in a line: TOX21_TRB_BLA_Antagonist_Followup_viability: Viability Assessment in the Tox21 Thyroid Hormone Receptor beta Antagonism Beta-lactamase (BLA) Follow-Up Assay (AID 2283961). Put shortly: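 In the same wells as the reporter read, cell health was gauged by CellTiter-Glo ATP luminescence, with signal loss indicating reduced viability. Cells had been exposed to test compounds for 18 h.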

Assay [10] has as its target THRB (gene 7068) (UniProt P10828). In words: TOX21_TRB_COA_Antagonist_Followup_ratio: Tox21 Thyroid Hormone Receptor beta Antagonism through Coactivator Recruitment Follow-Up Assay, Ratio (AID 2283967). Put shortly: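 GST-TRb LBD 5.0 nM + 0.10% BSA, compound added; fluorescein-SRC-2 peptide 200 nM, Tb-anti-GST Ab 2 nM. TR-FRET, ex 340 / em 520:495 ratio. Norm: DMSO 0%, T3 100%.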

The nature of assay [11]: TOX21_TR_RXR_BLA_Antagonist_Followup_viability: Viability Assessment in the Tox21 Thyroid Hormone Receptor beta Retinoid X Receptor alpha (RXRa) Antagonism Beta-lactamase (BLA) Follow-Up Assay (AID 2283979). The essentials:
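RXRa-bla HEK293T cells (2,500/well, phenol red-free DMEM, 2% charcoal-stripped FBS) were attached 5 h, then exposed to compounds at 11 concentrations in triplicate for 16 h at 37C. Viability measured by CellTiter-Glo ATP luminescence, bidirectional fitting versus DMSO.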

Assay [12] concerns the target Retinoic acid receptor RXR-alpha (Homo sapiens) (UniProt P19793). As to the kind of experiment: TOX21_TR_RXR_BLA_Antagonist_Followup_ratio: Tox21 Thyroid Hormone Receptor beta Retinoid X Receptor alpha (RXRa) Antagonism Beta-lactamase (BLA) Follow-Up Assay, Ratio (AID 2283972). Put shortly:
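Compounds were tested in triplicate at 11 concentrations on RXRa-bla HEK293T cells for 16 h. Substrate cleavage ratio, normalized to DMSO, gave the endpoint.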

The text below walks through data of PubChem BioAssay (EPA / NIEHS).

Inconclusive results are not listed. Active and inactive are the calls of the source. The calls were made as follows, unless noted: active = hit-call score of the fitted dose curve at least 0.9, where 1 is the maximum; inconclusive = response in the unintended direction; inactive = score below 0.9.

Chain of PGR (gene 5241) (P06401 whole entry, looked up): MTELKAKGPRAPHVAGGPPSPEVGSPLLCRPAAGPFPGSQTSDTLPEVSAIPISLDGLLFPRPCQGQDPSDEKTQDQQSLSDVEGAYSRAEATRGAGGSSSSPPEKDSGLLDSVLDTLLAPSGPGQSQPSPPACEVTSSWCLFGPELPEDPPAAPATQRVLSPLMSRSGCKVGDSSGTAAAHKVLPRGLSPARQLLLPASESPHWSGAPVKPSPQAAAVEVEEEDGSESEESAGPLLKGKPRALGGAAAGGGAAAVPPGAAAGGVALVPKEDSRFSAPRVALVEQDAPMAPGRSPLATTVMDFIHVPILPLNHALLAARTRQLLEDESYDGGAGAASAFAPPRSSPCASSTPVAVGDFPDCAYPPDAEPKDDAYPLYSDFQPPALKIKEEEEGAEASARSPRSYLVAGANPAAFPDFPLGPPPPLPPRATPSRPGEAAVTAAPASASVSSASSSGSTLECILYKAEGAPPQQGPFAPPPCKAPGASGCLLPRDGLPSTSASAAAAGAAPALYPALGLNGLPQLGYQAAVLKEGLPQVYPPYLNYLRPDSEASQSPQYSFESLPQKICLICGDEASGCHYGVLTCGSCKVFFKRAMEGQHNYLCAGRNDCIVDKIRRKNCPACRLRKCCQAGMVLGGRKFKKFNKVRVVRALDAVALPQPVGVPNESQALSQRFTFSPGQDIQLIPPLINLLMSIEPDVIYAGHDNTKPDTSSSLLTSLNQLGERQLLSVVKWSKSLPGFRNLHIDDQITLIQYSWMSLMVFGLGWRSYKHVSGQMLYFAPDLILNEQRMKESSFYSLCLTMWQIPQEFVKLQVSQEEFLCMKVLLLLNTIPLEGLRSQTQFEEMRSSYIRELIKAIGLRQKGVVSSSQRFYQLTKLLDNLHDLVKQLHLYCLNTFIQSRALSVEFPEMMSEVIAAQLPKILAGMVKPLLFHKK
Chain of THRB (gene 7068) (P10828 whole entry, looked up, the tested form may be a part): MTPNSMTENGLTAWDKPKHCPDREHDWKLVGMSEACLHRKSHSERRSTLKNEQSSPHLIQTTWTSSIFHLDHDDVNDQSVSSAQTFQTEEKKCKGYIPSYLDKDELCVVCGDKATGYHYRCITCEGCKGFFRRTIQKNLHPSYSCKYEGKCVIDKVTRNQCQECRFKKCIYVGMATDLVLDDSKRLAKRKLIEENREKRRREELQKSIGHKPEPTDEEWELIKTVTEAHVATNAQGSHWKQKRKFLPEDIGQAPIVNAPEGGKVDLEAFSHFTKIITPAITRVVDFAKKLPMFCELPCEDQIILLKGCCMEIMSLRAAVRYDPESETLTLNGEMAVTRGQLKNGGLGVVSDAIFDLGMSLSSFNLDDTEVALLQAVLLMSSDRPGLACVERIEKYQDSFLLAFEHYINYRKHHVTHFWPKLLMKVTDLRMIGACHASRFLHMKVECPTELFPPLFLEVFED
Chain of THRA (gene 7067) (P10827 whole entry, looked up, the tested form may be a part): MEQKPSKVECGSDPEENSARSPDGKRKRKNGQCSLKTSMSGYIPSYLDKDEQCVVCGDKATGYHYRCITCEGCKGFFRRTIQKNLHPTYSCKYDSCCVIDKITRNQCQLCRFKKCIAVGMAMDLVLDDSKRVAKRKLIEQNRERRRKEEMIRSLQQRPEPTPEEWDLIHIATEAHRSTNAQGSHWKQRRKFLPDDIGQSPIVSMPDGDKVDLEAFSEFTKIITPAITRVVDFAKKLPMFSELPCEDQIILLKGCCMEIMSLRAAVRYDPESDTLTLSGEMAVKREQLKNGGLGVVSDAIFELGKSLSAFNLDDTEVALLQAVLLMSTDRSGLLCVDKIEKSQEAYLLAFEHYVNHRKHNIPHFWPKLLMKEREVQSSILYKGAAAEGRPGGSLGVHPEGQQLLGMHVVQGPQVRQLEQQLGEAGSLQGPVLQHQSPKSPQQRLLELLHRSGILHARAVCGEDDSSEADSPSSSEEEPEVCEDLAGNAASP
Chain of Retinoic acid receptor RXR-alpha (Homo sapiens) (P19793 whole entry, looked up): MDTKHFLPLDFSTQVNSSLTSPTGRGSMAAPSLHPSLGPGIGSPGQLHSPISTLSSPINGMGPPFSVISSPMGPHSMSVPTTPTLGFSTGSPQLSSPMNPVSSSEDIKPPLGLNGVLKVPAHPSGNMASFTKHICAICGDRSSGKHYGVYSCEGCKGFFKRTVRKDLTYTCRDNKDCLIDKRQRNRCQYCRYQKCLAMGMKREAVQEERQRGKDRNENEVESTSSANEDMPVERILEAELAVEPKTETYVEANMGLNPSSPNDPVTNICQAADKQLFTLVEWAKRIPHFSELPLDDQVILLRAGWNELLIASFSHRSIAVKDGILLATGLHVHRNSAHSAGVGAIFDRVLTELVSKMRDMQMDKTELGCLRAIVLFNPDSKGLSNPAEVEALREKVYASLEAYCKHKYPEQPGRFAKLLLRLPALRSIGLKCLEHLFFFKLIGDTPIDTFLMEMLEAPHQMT

Turning to `COC(=O)[C@@H]1CC2=CC(=O)CC[C@]2(C)[C@@]23O[C@@H]2C[C@@]2(C)[C@@H](CC[C@@]24CCC(=O)O4)[C@H]13`, the outcome (with PGR (gene 5241) [1]; in assay [2]; in [3]; with PGR (gene 5241) [4]; with PGR (gene 5241) [5]; in assay [6]) was inactive.
The term AC50 denotes the concentration giving half of the maximal activity seen. Take `Cc1ccc(Nc2nccc(N(C)c3ccc4c(C)n(C)nc4c3)n2)cc1S(N)(=O)=O`: the AC50 in [7] is 31.3 µM (active); in the assay with THRB (gene 7068) [8], 14.7 µM (active); in assay [9], 19.2 µM (active); with THRB (gene 7068) [10] it was 19.2 µM (active). In addition, the outcome (with THRA (gene 7067); in assay [11]) was inactive.
`CC(=O)O[C@@]12CO[C@@H]1C[C@H](O)[C@@]1(C)C(=O)[C@H](O)C3=C(C)[C@@H](OC(=O)[C@H](O)[C@@H](NC(=O)OC(C)(C)C)c4ccccc4)C[C@@](O)([C@@H](OC(=O)c4ccccc4)[C@H]21)C3(C)C`: the outcome (in [7]; with THRA (gene 7067); in the assay with THRB (gene 7068) [8]; with THRB (gene 7068) [10]; in assay [12]; in [11]) was inactive.
As for `CCCC(=O)OCOC(=O)C1=C(C)NC(C)=C(C(=O)OC)C1c1cccc(Cl)c1Cl` (stereo not given), the result (with PGR (gene 5241) [1]; in assay [2]; in assay [3]; with PGR (gene 5241) [4]; in the assay with PGR (gene 5241) [5]) was inactive.
Consider `CCCC(=O)O[C@]1(C(=O)CO)CC[C@H]2[C@@H]3CCC4=CC(=O)CC[C@]4(C)[C@H]3[C@@H](O)C[C@@]21C`, for which the compound was classed as inactive (in assay [2]; with PGR (gene 5241) [5]).
On to `C[C@]12CCC(=O)C=C1CC[C@@H]1[C@@H]2[C@@H](O)C[C@@]2(C)[C@H]1CC[C@]2(O)C(=O)CO`, for which the outcome (with PGR (gene 5241) [1]; in [2]) was inactive. For the same compound, the half-maximal activity concentration (AC50) with PGR (gene 5241) [4] was 1.3 µM (active).
With `CC(=O)OCC(=O)[C@@]1(O)[C@H](C)C[C@H]2[C@@H]3CCC4=CC(=O)C=C[C@]4(C)[C@@]3(F)[C@@H](O)C[C@@]21C`, the compound was classed as inactive (in assay [2]; in assay [3]; with PGR (gene 5241) [5]; in assay [6]).
Consider `Clc1ccccc1CN1CCc2sccc2C1`, for which the compound was classed as inactive in assay [2], in [3] and in [6].
